The values that follow come from PubChem BioAssay AID2216 (Broad Institute, 2009).

Screen size: about 300,000 compounds; about 3,300 (1.1%) were called active. Not shown: some 6% with an inconclusive outcome. This is one part of a sample in which actives are shown more often than they occur.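 Rule for the calls: active = more than half of the replicate wells show a fall in the fluorescence ratio signal beyond about 16% (limit read from the data, passing the limit was not always enough); inconclusive = exactly half of the replicate wells pass the set limit; inactive = fewer than half of replicates pass the limit.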

The subject of the test is Ran GTPase (GTP-bound) - importin-beta complex. The test can be described thus: disruptors of Ran-importin-beta complex formation – biochemical, FRET, CFP-Ran, YFP-importin-beta, homogeneous, primary screen (AID 2216).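 Note: 0% = DMSO wells and 100% = Ran loaded with GDP instead of GTP.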 Conditions: cell-free CFP-Ran/YFP-importin-beta FRET ratio; hits give high values; concentration not given here.
What is called inhibition is the relative decrease from the control value, in per cent. In the case of `COc1ccc(CCNC(=O)C(=O)NCC2CCCN2S(=O)(=O)c2cccs2)cc1OC` (stereo not given), the inhibition was -2.95% (inactive).
In the case of `O=C(NCc1ccc(Cl)cc1)C(=O)NCC1CCCN1S(=O)(=O)c1cccs1` (stereo not given) it was -0.323% (inactive); in that of `CCOC(=O)c1c(C)oc2cc(Sc3ccccc3)c(O)c(O)c12`, -4.55% (inactive).
In the case of `CCCCN1C(=O)CCC(C(=O)O)C1c1ccc(OC)cc1` (stereo not given) it was -1.74% (inactive); in that of `CCOc1ccccc1N(CC(=O)Nc1ccccc1C(=O)OC)S(C)(=O)=O`, 2.19% (inactive); in that of `COCc1[nH]nc2c1C(C1C=CCCC1)C(C#N)=C(N)O2` (stereo not given), -7.86% (inactive).
For `Cn1c(NC(=O)c2ccccc2)nc2ccccc21` the value was 5.33% (inactive); for `CC1CCN(c2ccc(-c3ccc(NC(=O)c4ccco4)cc3)nn2)CC1`, 0.987% (inactive); for `COC(=O)c1ccc(SCc2ccccc2)nc1`, 1.08% (inactive).
For the compound `COc1cc(C(=O)NCC(=O)N2CC=C(c3ccccc3)CC2)cc(OC)c1OC`, the inhibition is 0.563% (inactive).
As for `CCc1cccc(C)c1NC(=O)COC(=O)CNC(=O)c1cccs1`, the inhibition is 0.115% (inactive).
In the case of `CCCC(=O)N1CCc2[nH]c3ccccc3c2C1` it was 29% (active).
For `COc1ccccc1C(=O)NCCC(=O)NCC(c1ccco1)N1CCCCC1` (stereo not given) the value was 2.56% (inactive); for `COc1ccccc1CNC(=O)CSc1nc(=O)n(Cc2ccncc2)c2c1CCC2`, -4.86% (inactive).
As to `CCC(C)N(C(=O)COC(=O)c1nc(Cl)ccc1Cl)C1CCS(=O)(=O)C1` (stereo not given), the inhibition is 7.73% (inactive).
For `Cc1cc(O)c(Sc2ccccc2)c(=O)o1` the value was -1.75% (inactive); for `CCCC1OC23CCCCC2C(C#N)(C#N)C1(C#N)C(=N)O3` (stereo not given), 41.6% (active).
For the compound `CN(C)CCCn1c(N)c(C#N)c2nc(C#N)c(C#N)nc21`, the inhibition is 27.1% (active).
In the case of `Cc1cc(=O)[nH]c(SCc2ccc(Cl)cc2)n1` it was 2.35% (inactive).
For `CCC(C(=O)N1CCOCC1)n1c(C(=O)OC)cc2occc21` (stereo not given) the value was -3.41% (inactive).
In the case of `O=C(Nc1ccccc1N1CCCC1)c1ccc(F)c(S(=O)(=O)N2CCOCC2)c1` it was 1.55% (inactive); in that of `O=C(Nc1ccc(Cl)cc1)N1CCc2[nH]c3ccccc3c2C1`, 29.2% (active).
`CN1CCN(c2ccc(NC(=O)c3ccc4c(c3)[nH]c(=O)n4Cc3ccc(F)cc3)cc2)CC1`: the inhibition is 0.81% (inactive).
Consider `CC(C)CN(C(=O)COC(=O)c1ccc(Cl)c(N)c1)c1c(N)n(Cc2ccccc2)c(=O)[nH]c1=O`, for which the inhibition is 3.15% (inactive).
In the case of `Cc1cc(C)c(S(=O)(=O)n2cc(C(C)C(N)C(=O)O)c3ccccc32)c(C)c1` (stereo not given) it was -3.39% (inactive).
In the case of `COc1ccc(C(C#N)(CC(=O)O)c2cnccn2)cc1OC` (stereo not given) it was 5.73% (inactive); in that of `COc1ccc2c(c1)CCNC2Cc1ccc(OC)c(O)c1` (stereo not given), 96.2% (active).
For `CCCCN(CCCC)CC(O)Cn1c2ccccc2c(=O)c2ccccc21` (stereo not given), the inhibition is 114% (active).
In the case of `CCCCNC(=O)CCNC(=O)c1ccc(C(C)(C)C)cc1` it was 3.77% (inactive).
As for `COc1cc(C2C(C(=O)c3ccc(C)o3)=C(O)C(=O)N2CCc2ccccc2)ccc1O` (stereo not given), the inhibition is -0.99% (inactive).
In the case of `COc1ccc(CCNC(=O)C(=O)NCC2CCNCC2)cc1OC` it was 4.38% (inactive); in that of `COc1cccc(C(=O)c2cc3ccc(O)cc3oc2=O)c1`, 26.4% (active); in that of `Cc1cc(C)c2nc3nc(C)cc(C)c3c(N)c2c1`, 123% (active).
Take `CCCCn1c(N)c(N(CCC(C)C)C(=O)CC2OC(=O)c3ccccc32)c(=O)[nH]c1=O` (stereo not given): the inhibition was 0.056% (inactive).
For `O=C(COc1ccccc1)Nc1cc2c3c(c1)CC(=O)N3CCC2`, the inhibition was 0.812% (inactive).
In the case of `CN(C)CCCNC(=O)c1ccc2[nH]c3ccccc3c2c1` it was -2.02% (inactive); in that of `O=C(c1ccc(F)c(S(=O)(=O)N2CCOCC2)c1)N(CCc1ccccc1)Cc1ccccc1`, 7.49% (inactive); in that of `COC(=O)Cc1ccc(OCC(=O)Nc2ccc(OC(F)(F)F)cc2)cc1`, -0.217% (inactive).
For `Cc1cc(O)ccc1NC1=CC(=O)CC(C)(C)C1` the value was 18.8% (active); for `N#CC1=C(N)C(C#N)(C#N)[C@H](c2ccsc2)[C@H]2COCC=C12`, -27% (inactive).
For `CC1CN(c2cc(=O)n(Cc3ccc(F)cc3)c(=O)[nH]2)CC(C)O1` (stereo not given) the value was 8.41% (inactive); for `CCCCn1c(N)c(N(CC(C)C)C(=O)c2ccc(-n3c(C)ccc3C)cc2)c(=O)[nH]c1=O`, 2.98% (inactive).
In the case of `COc1ccc(C2CC(c3cccs3)=NN2C(=O)CCC(=O)O)cc1OC` (stereo not given), the inhibition is -4.44% (inactive).
With `COc1ccc(-n2cnc3cc(NCc4ccco4)ccc32)cc1`, the inhibition is 23% (active).
For `COc1ccccc1/C=C/C(=O)NC(=S)N1CCOCC1` the value was -1.73% (inactive).
As to `COc1ccc(S(=O)(=O)NCCCc2ccccc2)cc1`, the inhibition is -4.52% (inactive).
Regarding `Cc1cc(C)c(OCC(=O)N/N=C/c2ccco2)c(C)c1`, the inhibition was -4.28% (inactive).
In the case of `CCCCn1c(N)c(N(CC(C)C)C(=O)CN(C)S(=O)(=O)c2ccc(F)cc2)c(=O)[nH]c1=O` it was 6.85% (inactive); in that of `CC1=C(C(=O)Nc2ccccc2)C(c2ccco2)C(C#N)=C(SCC(N)=O)N1` (stereo not given), -0.887% (inactive); in that of `COc1cccc(OC)c1C(=O)Nc1sc2c(c1C(N)=O)CCCC2`, 3.19% (inactive).
For `O=C(CSc1ccccn1)N1CCN(S(=O)(=O)c2ccc(Cl)cc2)CC1` the value was -1.48% (inactive); for `NC(=O)CSc1nnc(NC(=O)c2ccc3ccccc3c2)s1`, 5.81% (inactive); for `CCOC(=O)c1ccc(NC(=O)c2c(NCc3ccccc3)[nH]c(=O)[nH]c2=O)cc1`, -5.92% (inactive).
In the case of `COc1ccc(NC(=O)CN(C)C(=O)c2cccc(S(=O)(=O)N3CCN(c4ccccc4)CC3)c2)cc1` it was 5.36% (inactive).
With `COc1ccc(OC)c2sc(NC(=O)C3COc4ccccc4O3)nc12` (stereo not given), the inhibition is 18.3% (active).
Take `CCC1CCCCN1CCNS(=O)(=O)c1ccc2c(c1)CCN2C(C)=O` (stereo not given): the inhibition was -5.25% (inactive).
For `COc1ccc(CCNC(=O)Cn2c(=O)n(CC3CCCO3)c(=O)c3ccccc32)cc1OC` (stereo not given) the value was -2.65% (inactive); for `CCOC(=O)c1ccc2c(c1)nc(C)n2CC`, -1.9% (inactive); for `COc1ccc(NC(=O)C2COc3ccccc3O2)cc1` (stereo not given), 3.21% (inactive).
Turning to `COc1ccccc1C(=O)Nc1ccccc1C(=O)Nc1ccccc1`, the inhibition is 3.3% (inactive).
